Results as given in PubChem BioAssay (NCATS).
Inconclusive results are not listed. Entries that show only a call come without a potency. A number with no mark means an inactive call. Active and inactive are the calls of the source. Calls follow the shape of the dose curve; as a rule, active = well fitted cell-killing curve with a large enough effect; inconclusive = small, poorly fitted or top-dose-only effect, or effect the other way; inactive = flat fitted curve, though single readings scatter.

Tests used:
Test in all cases: Primary qHTS to identify gynecologic anti-cancer compounds using libraries of approved drugs and bioactive compounds (AID 1345084); also: nearly all actives have a fitted effect of over 55% in size
Conditions in all cases: Gynecologic cancer cell panel viability, ATPlite luminescence, 48 h; series mostly up to 57.5 µM
PA-1 = tested on: PA-1
Summary of the method: (§1)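 Cells, 1,000 per well, were allowed to settle for 16 h at 37 C before compound addition. Five concentrations were tested for 48 h, and viability was read by ATPlite luminescence after 15 min at room temperature.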

SKOV3 = tested on: SKOV3
Summary of the method: as §1

Tov-21-G = tested on: Tov-21-G
Summary of the method: as §1

Tov112D = tested on: Tov112D
Summary of the method: as §1
Potency is read from the fitted curve at half-maximal effect.

Structure (SMILES)	Potency (PA-1)	Potency (SKOV3)	Potency (Tov-21-G)	Potency (Tov112D)	activity change, negative = cytotoxicity (PA-1)	activity change, negative = cytotoxicity (SKOV3)	activity change, negative = cytotoxicity (Tov-21-G)	activity change, negative = cytotoxicity (Tov112D)
C=C1CC[C@@H](O)[C@]2(C)CC[C@H]3C(=C)C(=O)O[C@@H]3[C@@H]12	inactive	inactive	inactive	inactive	–	–	–	–
CN(C)c1ccc(NC(=O)NS(=O)(=O)c2ccc(Cl)cc2)cc1	inactive	inactive	inactive	inactive	–	–	–	–
COc1ccc2cc(-c3cc(-c4cc(Cl)cc(Cl)c4)nn3C(C)c3ccc(C(=O)NCCC(=O)O)cc3)ccc2c1 (stereo unspecified)	inactive	inactive	inactive	inactive	–	–	–	–
Cc1cccc(C#Cc2cc(F)cc(C#N)c2)n1	inactive	inactive	inactive	inactive	–	–	–	–
CC(=O)OC1CC(O)(C(C)C)C2C(OC(=O)c3ccc(O)cc3)C=C(C)C(=O)CC12C (stereo unspecified)	inactive	inactive	inactive	inactive	–	–	–	–
Cc1cc2sc(NC(=O)Cc3ccccc3)nc2cc1Cl	inactive	inactive	inactive	inactive	–	–	–	–
O=C(O)c1cc(N(Cc2ccc(C3CCCCC3)cc2)C(=O)c2ccc(Oc3ccccc3)cc2)ccc1O	inactive	inactive	inactive	inactive	–	–	–	–
CC1(CO)CC2C(O)C3=C(CC(C)(O)C2C1)C(=O)OC3 (stereo unspecified)	inactive	inactive	inactive	inactive	–	–	–	–
Cc1cc(NC(=O)NCCN2CCC(O)(Cc3ccccc3)CC2)c2ccccc2n1	inactive	inactive	inactive	inactive	–	–	–	–
CC(=O)N[C@H]1[C@H](O[C@H]2CC[C@@]3(C)C(CC[C@]4(C)C3CC=C3C5CC(C)(C)CC[C@]5(C(=O)O)C(O)C[C@]34C)C2(C)C)O[C@H](CO[C@@H]2O[C@H](C)[C@H](O)[C@H](O)[C@H]2O[C@@H]2OC[C@@H](O)[C@H](O)[C@H]2O)[C@@H](O)[C@@H]1O (stereo partly specified)	–	–	–	–	4.44% [at 11.6 µM]	-11.9% [at 11.6 µM]	-0.865% [at 11.6 µM]	-1.59% [at 11.6 µM]
COC(=O)C[C@H]1[C@]2(C)C3=C(C)[C@H](c4ccoc4)C[C@H]3O[C@@H]2[C@H](O)C2[C@](C)(C(=O)OC)C=CC(=O)[C@@]21C (stereo partly specified)	inactive	inactive	inactive	inactive	–	–	–	–
Nc1nc2c(s1)CCN(Cc1ccc(Cl)cc1)CC2	inactive	inactive	inactive	inactive	–	–	–	–
Cc1cccc(N2CCN(C(=O)c3cc(S(=O)(=O)N(C)C)ccc3N3CCCC3)CC2)c1C	inactive	inactive	inactive	inactive	–	–	–	–
CN(C)N(C)C(=O)[C@@]1(Cc2ccccc2)CCCN(C(=O)[C@@H](Cc2c[nH]c3ccccc23)NC(=O)C(C)(C)N)C1	inactive	inactive	inactive	inactive	–	–	–	–
COC1CC(O[C@H]2CC[C@]3(C)C4CC[C@]5(C)C(C6=CC(=O)OC6)=CCC56OC46CC[C@@H]3C2)OC(C)C1O[C@@H]1O[C@H](CO[C@@H]2O[C@H](CO)[C@@H](O)[C@H](O)[C@H]2O)[C@@H](O)[C@H](O)[C@H]1O (stereo partly specified)	3.98 µM (active)	3.16 µM (active)	2.24 µM (active)	2 µM (active)	–	–	–	–
O=C([C@@H](Cc1cccc(C(F)(F)F)c1)NS(=O)(=O)c1cc(F)c2c(c1)CCNC2)N1CCCC1	inactive	inactive	inactive	inactive	–	–	–	–
CNC(=O)c1ccc2c(c1)CCO[C@H]2CCN1CCN(c2ccc(OC)cc2)CC1	inactive	inactive	inactive	inactive	–	–	–	–
CN1CCN(C2=Nc3ccccc3Nc3ccc(Cl)cc32)CC1	inactive	inactive	inactive	inactive	–	–	–	–
CC(=O)O[C@@H]1CC2C(/C=C(\C)C(=O)[C@@]3(O)C[C@@H](C)[C@H](OC(=O)c4ccccc4)C3/C=C/1C)C2(C)C (stereo partly specified)	inactive	inactive	inactive	inactive	–	–	–	–
CNc1cc2[nH]c(=O)n(-c3ccc(NC(=O)NS(=O)(=O)c4ccc(Cl)s4)cc3)c(=O)c2cc1F	inactive	inactive	inactive	inactive	–	–	–	–
CN1CCN(c2ccc(-c3cccc(CN4CCOCC4)c3)cc2NC(=O)c2c[nH]c(=O)cc2C(F)(F)F)CC1	inactive	inactive	inactive	inactive	–	–	–	–
CC[C@H](C)/C=C(C)/C=C/C1=CC2=C(Cl)C(=O)[C@](C)(O)[C@H](OC(C)=O)[C@H]2CO1	inactive	inactive	inactive	inactive	–	–	–	–
C/C(=C\CO[C@@H]1O[C@H](CO[C@H]2OC[C@](O)(CO)[C@H]2O)[C@@H](O)[C@H](O)[C@H]1O)C(C)(C)O	inactive	inactive	inactive	inactive	–	–	–	–
C=C[C@](C)(O)CC[C@H]1C(C)=CC(=O)[C@H]2C(C)(C)CCC[C@]12C	inactive	inactive	inactive	inactive	–	–	–	–
